# Only some compounds are listed: those with a hit (about 4.1% of all), similar ones and a draw of the others.
# MIN6 prolif: induces beta-cell replication in MIN6 cells | MIN6 cells proliferation, ATPlite luminescence, 48 h; cells starved in 0.2% serum; 100% = growth in 10% serum | proliferation, % at 10 µM | 0.29% of 330,000 active;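 active means compounds whose signal lies at least 3.5 SD above the mean of all wells on their plate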;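 further: 0% = DMSO-treated cells in low-serum medium and 100% = 10% serum control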
# MPTP block: inhibitors of mitochondrial permeability transition pore | isolated mouse mitochondria, Ca2+ swelling absorbance, 30 min | 1.4% of 360,000 active | inhibition, % at 10 µM;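 active means inhibition of 50% or more, scaled per plate between neutral and stimulator controls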;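 further: 0% = DMSO wells given calcium and 100% = 1 mM EGTA wells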
# pCIP destab: lowers stability of the mouse p/CIP coactivator protein; 0.01% of 290,000 active; decrease of EGFP signal, % at 10 µM; F442A p/CIP-EGFP cells, EGFP fluorescence, 16 h;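 active means EGFP signal decrease of at least 30% at 10 µM or well 3 SD below plate mean, unless failing retest; inactive means the rest, including hits failing retest or dose response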
# Target sequence (Q05BA5 1-1403): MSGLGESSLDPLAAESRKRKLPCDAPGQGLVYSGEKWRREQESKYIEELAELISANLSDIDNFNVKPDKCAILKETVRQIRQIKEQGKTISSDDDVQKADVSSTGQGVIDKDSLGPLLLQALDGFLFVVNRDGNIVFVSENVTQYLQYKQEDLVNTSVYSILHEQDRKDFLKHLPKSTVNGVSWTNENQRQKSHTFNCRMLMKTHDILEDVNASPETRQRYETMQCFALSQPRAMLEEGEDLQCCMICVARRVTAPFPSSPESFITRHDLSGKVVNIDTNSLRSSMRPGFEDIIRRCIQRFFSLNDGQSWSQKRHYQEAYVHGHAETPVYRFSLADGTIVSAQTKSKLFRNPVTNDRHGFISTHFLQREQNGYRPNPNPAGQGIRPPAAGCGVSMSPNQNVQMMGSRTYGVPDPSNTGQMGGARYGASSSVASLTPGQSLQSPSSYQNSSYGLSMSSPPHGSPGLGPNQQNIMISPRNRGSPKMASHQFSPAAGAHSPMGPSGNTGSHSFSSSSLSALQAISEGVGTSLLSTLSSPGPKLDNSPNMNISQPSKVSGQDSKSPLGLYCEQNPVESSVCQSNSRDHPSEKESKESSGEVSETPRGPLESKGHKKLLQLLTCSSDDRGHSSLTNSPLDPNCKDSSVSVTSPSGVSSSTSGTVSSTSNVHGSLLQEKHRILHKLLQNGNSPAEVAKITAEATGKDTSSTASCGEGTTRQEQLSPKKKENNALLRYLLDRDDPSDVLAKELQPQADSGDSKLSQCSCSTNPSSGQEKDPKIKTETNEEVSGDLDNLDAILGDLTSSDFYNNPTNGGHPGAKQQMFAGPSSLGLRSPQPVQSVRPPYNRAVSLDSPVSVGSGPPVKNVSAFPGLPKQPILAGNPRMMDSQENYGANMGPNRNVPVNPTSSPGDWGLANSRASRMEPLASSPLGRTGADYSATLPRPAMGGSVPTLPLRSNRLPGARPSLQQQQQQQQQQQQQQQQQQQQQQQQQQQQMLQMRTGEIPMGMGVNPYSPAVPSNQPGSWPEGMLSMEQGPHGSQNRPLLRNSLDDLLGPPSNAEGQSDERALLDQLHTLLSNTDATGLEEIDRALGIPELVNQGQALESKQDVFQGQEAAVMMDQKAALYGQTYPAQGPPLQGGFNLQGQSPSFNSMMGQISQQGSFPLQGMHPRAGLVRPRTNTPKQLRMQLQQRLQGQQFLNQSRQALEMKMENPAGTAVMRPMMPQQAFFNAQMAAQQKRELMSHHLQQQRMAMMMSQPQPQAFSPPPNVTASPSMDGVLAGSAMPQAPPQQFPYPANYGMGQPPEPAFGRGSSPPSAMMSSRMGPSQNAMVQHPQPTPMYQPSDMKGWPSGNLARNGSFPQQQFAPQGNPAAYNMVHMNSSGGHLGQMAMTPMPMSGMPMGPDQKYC
# FAS-TE inh: inhibitors of human fatty acid synthase thioesterase domain; P49327; recombinant FAS-TE, OMFH fluorogenic substrate, fluorescence endpoint; inhibition, % at 15 µM; 0.67% of 360,000 active; AID 602261;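 active means compounds whose normalised, plate-corrected inhibition of enzyme fluorescence in the single-dose primary screen is 50% or more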;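 further: 0% = DMSO with enzyme and 100% = substrate without enzyme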
# GRIN3A LBD mod: NR3A (human) ligand-binding domain modulation. NR3A LBD differential scanning fluorimetry, Tm shift; 0% = protein alone, 100% = glycine-bound protein. Tm shift relative to glycine control, % at 25 µM. 2.5% of 340,000 active. AID 1259313;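 active means melting temperature shift of at least 10% of the positive control shift, at one fixed dose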
# Starred values were filed as active, the others as inactive; / = not tested or not shown.
SMILES,MIN6 prolif,MPTP block,pCIP destab,FAS-TE inh,GRIN3A LBD mod
O=C(Nc1cccc(Br)c1)c1ccc2c(c1)SC1=NS(=O)(=O)CCN12,0.5,-0.1,/,3.1,18.5*
O=C(NCCCN1CCOCC1)/C(=C/c1ccc(-c2cccc([N+](=O)[O-])c2)o1)NC(=O)c1ccccc1,/,0.2,/,8.7,/
CCOC(=O)c1nn(-c2ccc(Cl)cc2)c2nnc(Cc3ccc(C)cc3)c(=O)n12,1.8,-7.1,-6.9,16.4,13.4*
CC(C)(CCC(=S)N1CCOCC1)c1ccccc1,/,-0.4,/,-2.2,11.2*
CCOc1cc(N2CCOCC2)c(OCC)cc1NC(=O)COC(=O)C1CCCN1S(=O)(=O)c1ccccc1F (stereo unspecified),-6.4,0.0,/,2.4,26.3*
Cc1ccc(S(=O)(=O)Cn2nnnc2C(c2ccccc2)N2CCN(c3ncccn3)CC2)cc1 (stereo unspecified),-1.4,-0.3,-9.1,24.7,0.0
CCOC(=O)c1c(N)sc2c1CCC1C(=O)N(C3CCCCC3)C(=O)C21 (stereo unspecified),-1.4,0.4,-12.6,-4.9,13.0*
COc1cccc(S(=O)(=O)N(C)C[C@H]2OCc3cn(nn3)CCCC(=O)N([C@@H](C)CO)C[C@@H]2C)c1,/,0.3,/,-4.4,/
C[C@@H]1CN([C@@H](C)CO)C(=O)c2cc(NC(=O)C3CCCCC3)ccc2O[C@@H](C)CCCCO[C@@H]1CN(C)C(=O)CCCN(C)C,/,-0.4,/,-8.6,/
CCCC(=O)N1CCC1(C)C(=O)NCc1ccccc1SC (stereo unspecified),/,0.2,/,-3.8,/
CSC1=NSC2=NC(=O)/C(=C/c3coc4ccc(O)cc4c3=O)C(=N)N12,0.0,25.1,-2.8,-45.1,14.6*
O=c1cc(-c2ccccc2)c2ccc(O)cc2o1,-2.1,10.4,/,-0.3,10.9*
CCN(CC)C(=O)Oc1cc(=O)n(C)c2ccccc12,0.0,-3.5,-8.5,-10.1,24.5*
O=C(CN(c1ccc(F)cc1)S(=O)(=O)c1ccccc1)NC1CCCCCC1,-2.1,-0.7,1.0,-5.0,-0.9
Cc1cccc(C)c1NS(=O)(=O)c1cc2c3c(c1)CCN3C(=O)CC2,1.9,0.6,/,-90.0,0.4
CCOC(=O)[C@]12CCC=C1N(Cc1ccc3c(c1)OCO3)C(=O)[C@H](CC(=O)NCc1ccccc1)C2,/,0.0,/,-1.2,/
Cc1ccc(NC(=O)Nc2cccs2)cc1,-4.7,-5.8,-2.3,-4.1,11.3*
O=C(NCc1ccncc1)c1ccc(Cl)c(S(=O)(=O)N2CCOCC2)c1,4.5,3.8,-4.6,-2.3,321.5*
O=C(CN(Cc1ccccc1)S(=O)(=O)c1ccccc1)N/N=C/c1ccc([N+](=O)[O-])cc1,-4.4,5.6,-6.0,29.0,10.0*
CC(C)C[C@H]1CN(CCCC[C@@H]2CNC(=O)C(=O)N2CCc2ccccc2)C(=O)C(=O)N1CCc1ccc(O)cc1,/,-2.0,/,-6.8,/
COc1ccc2c(CC(=O)OCC(=O)c3ccc(F)cc3)coc2c1,-0.3,-2.3,-7.2,-4.2,18.9*
CCCCNC(=S)Nc1ccc2cn[nH]c2c1,0.0,-1.2,-7.9,-12.6,21.3*
Cc1cccc(NC(=O)c2ccc(-c3ccccc3[N+](=O)[O-])o2)c1,-1.1,0.3,0.1,22.2,27.2*
CC1CCN(S(=O)(=O)c2ccc(NC(=O)[C@@H]3CCCC[C@@H]3C(=O)O)cc2)CC1,-0.4,0.9,-6.7,-0.3,-0.3
Cc1nc(-c2cccc(NC(=O)c3ccc(-n4nccc4C)cc3)c2)cs1,0.5,-1.3,/,10.2,23.1*
SMILES,MIN6 prolif,MPTP block,pCIP destab,FAS-TE inh,GRIN3A LBD mod
Cc1cccc(C2=NN(c3ccc(Br)cc3)[C@@H](C(=O)N3CCOC3=O)[C@@H]2C)c1,/,0.6,/,38.6,11.9*
Cn1ncc(N=Cc2ccc([N+](=O)[O-])cc2)c1C(=O)Nc1ccccc1,1.5,0.3,-5.1,6.3,13.8*
O=c1[nH]c(CN2CCN(c3ncccn3)CC2)nc2c(Br)cc(Br)cc12,0.9,2.2,-2.2,11.3,-2.3
Cc1ccc(NCCC(=O)c2cccs2)cc1,-6.7,-3.5,-13.3,6.7,13.1*
CC(=O)Nc1ccc(C(=O)N/N=C/c2cc(Br)cc(Br)c2O)cc1,-5.0,0.3,-0.8,26.8,19.4*
COc1cc(/C=C/C(=O)/C=C(O)/C=C/c2ccc(O)c(OC)c2)ccc1O,-6.6,5.1,/,-0.7,26.8*
COc1cc(OC)c(/C=N/NC(=O)c2ccc(NC(C)=O)cc2)cc1Br,4.7,-0.9,-3.7,1.8,-2.2

# High-throughput results (PubChem BioAssay)
